Test results as given in PubChem BioAssay AID1053127 (Broad Institute, 2014).
Measured potencies and affinities stand elsewhere. Calls of active or inactive are those of the source.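 Rule for the calls: active = compounds whose fitted curve of lowered CTGF expression reaches half effect within a set concentration limit; inconclusive = flat moderate drop in CTGF, or unreliable curve fit; inactive = the rest.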

Experiment: CTGF mRNA reduction under YAP1 overexpression, dose response, mechanism study for YAP1 pathway inhibitor project, DLD1 cells, RT-qPCR, cherry-pick (AID 1053127)
Conditions: DLD1 YAP1-overexpressing, 24 h; series mostly up to 26 µM

Row | SMILES | outcome
1 | COc1cccc(-c2ccc([C@H]3[C@@H](CO)N4CCCCN(C(=O)Cc5ccncc5)C[C@H]34)cc2)c1 | inactive
2 | COc1cccc(-c2ccc([C@@H]3[C@H](CO)N4CCCCN(C(=O)Cc5ccncc5)C[C@@H]34)cc2)c1 | inactive
3 | COc1cccc(-c2ccc([C@@H]3[C@H]4CN(C(=O)Cc5ccncc5)CCCCN4[C@H]3CO)cc2)c1 | inactive
4 | O=C(Cc1ccncc1)N1CCCCN2[C@H](CO)[C@H](c3ccc(C#Cc4ccccc4F)cc3)[C@H]2C1 | inactive
5 | O=C(Cc1ccncc1)N1CCCCN2[C@@H](CO)[C@@H](c3ccc(C#Cc4ccccc4F)cc3)[C@@H]2C1 | inactive
6 | COc1cccc(-c2ccc([C@@H]3[C@@H](CO)N4CCCCN(C(=O)Cc5ccncc5)C[C@H]34)cc2)c1 | inactive
7 | COc1cccc(-c2ccc([C@H]3[C@H](CO)N4CCCCN(C(=O)Cc5ccncc5)C[C@@H]34)cc2)c1 | inactive
8 | O=C(Cc1ccncc1)N1CCCCN2[C@H](C1)[C@@H](c1ccc(C#Cc3ccccc3F)cc1)[C@@H]2CO | inactive
9 | O=C(Cc1ccncc1)N1CCCCN2[C@@H](CO)[C@H](c3ccc(C#Cc4ccccc4F)cc3)[C@@H]2C1 | inactive
10 | COc1cccc(-c2ccc([C@H]3[C@@H](CO)N4CCCCN(C(=O)Cc5ccncc5)C[C@@H]34)cc2)c1 | inactive
